Most compounds without a hit are left out; they make up all but 21% or so of the library.
Shiga toxin inh: A qHTS for Small Molecule Inhibitors of Shiga Toxin; 290,000 tested, 9.2% active; AID 2315, 2010; inhibition, % at 38.7 µM; Vero cells, Shiga toxin protein synthesis inhibition reporter; in the data active = inhibition mostly above about 28%, no sharp cut-off; inactive = mostly below about 43%; also: 0% is about no effect
Pf growth 96h: Primary qHTS for delayed death inhibitors of the malarial parasite plastid, 96 hour incubation; P. falciparum luciferase reporter growth, 96 h; Potency, µM (titrated, usually from 28.7 µM), for the others: at the top dose activity change, negative = inhibition, most hits filed as inhibitors; 320,000 tested, 6.9% active; AID 504834, 2011; also: potency is read from the fitted curve at half-maximal effect; % is scaled to controls: 0 for no effect and ±100 for the full control effect
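Compounds incubated with erythrocytes infected by luciferase-expressing P. falciparum (2% hematocrit, 0.05% parasitemia final) for 96 hours, 37 C in 5% CO2. Growth inhibition scored as decreased luciferase luminescence.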
CHX counter: Cycloheximide Counterscreen for Small Molecule Inhibitors of Shiga Toxin; AID 2314, 2010; 300,000 tested, 12% active; cell reporter, cycloheximide protein synthesis inhibition counterscreen; max response, %; in the data active = max response mostly above about 13%, no sharp cut-off; inactive = mostly below about 14%; also: read at 38.3 µM for the half of the compounds with a filed dose; 0% is about no effect
HCV inhibitor: qHTS Assay for Inhibitors of Hepatitis C Virus (HCV) | Huh7.5.1 HCVcc-Cre infection, luciferase reporter, 44 h | Potency, µM (titrated, usually from 41.8 µM), for the others: at the highest dose activity change, negative = inhibition, hits mostly inhibitors | 340,000 tested, 3.4% active; also: potency is read from the fitted curve at half-maximal effect; % is scaled to controls: 0 for no effect and ±100 for the full control effect
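Compounds are dispensed onto cells plated 4 h earlier at 1,000 per well, with HCVcc-Cre virus (about 0.5 moi) added next. Following 44 h of culture, luminescent signal is measured for 15 sec after 15 min with substrate at room temperature.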
Pf growth 48h: Primary qHTS for delayed death inhibitors of the malarial parasite plastid, 48 hour incubation. P. falciparum luciferase growth in erythrocytes, 48 h. Potency, µM (doses to about 28.7 µM), without a hit: top-dose activity change, negative = inhibition, most hits filed as inhibitors. 310,000 tested, 5.9% active. AID 504832, 2011; also: potency is read from the fitted curve at half-maximal effect; % is scaled to controls: 0 for no effect and ±100 for the full control effect
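Read-out is firefly luciferase luminescence from an integrated reporter in P. falciparum, so falling signal marks reduced parasite growth. Infected erythrocytes were at 2% hematocrit and 0.1% parasitemia (final) in Albumax-supplemented RPMI 1640.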
AMA1 RON2 block: qHTS for Inhibitors of AMA1-RON; Towards Development of Antimalarial Drug Lead: Primary Screen; AlphaScreen AMA1-biotinylated RON2 peptide binding; Potency, µM (doses to about 58.2 µM), for the others: at the top dose activity change, negative = inhibition, usual class: inhibitors; 360,000 tested, 0.2% active;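 also: potency is read from the fitted curve at half-maximal effect; 0% = vehicle wells and -100% = peptide control; nearly all actives have a fitted effect of over 45% in size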
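AMA1 (3D7) with his tag at 25 nM final met compounds first, then biotinylated RON2 peptide at 25 nM; detection used donor plus acceptor beads, 10 µg/mL apiece, read by AlphaScreen after 30 min at room temperature.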
The depositor's hits bear a star; i = inactive; u = inconclusive; x = no result given; [ ] = remark or other dose. Unless noted, calls follow the shape of the dose curve; as a rule, active = well fitted curve in the direction sought with a large enough effect; inconclusive = small, poorly fitted or top-dose-only effect, or another doubt; inactive = no such curve, though single readings can be large; an effect the other way counts as inactive or inconclusive.

SMILES	Shiga toxin inh	Pf growth 96h	CHX counter	HCV inhibitor	Pf growth 48h	AMA1 RON2 block
Cc1ccnc(NC(=S)NC(=O)/C=C/c2ccccc2)c1	61*	30%	32*	-9%	52%	9%
CC(NC(=O)c1ccc(NC(=O)CC2SC(N3CCCC3)=NC2=O)cc1)c1ccc(F)cc1 (stereo not drawn)	x	u	x	-3%	u	1%
CC1(C)Cc2c(sc(NC(=O)c3ccco3)c2C(=O)O)CO1	44	217%	30*	10%	x	20%
COc1ccccc1NC(=O)Cc1noc(CSc2cc(C)c3ccccc3n2)n1	-1	-25%	-3	11µM*	-25%	-4%
C/C(=N/NC(=O)c1ccc(Cn2cccn2)o1)c1cccc(NC(=O)c2ccncc2)c1	11	0%	19*	-19%	-25%	50%
Cc1ccc(-c2csc3ncnc(N4CCN(C(=O)c5ccccc5)CC4)c23)cc1	-17	x	1	u	8.3µM*	-1%
N/C(Cc1ccc([N+](=O)[O-])cc1)=N\OC(=O)Cc1ccc(Cl)cc1	18	24%	2	3%	-11%	13%[11.6 µM]
Cc1ccc2nc(/C(C#N)=C\c3ccc(N4CCCCC4)c([N+](=O)[O-])c3)[nH]c2c1	25	u	20	7.1µM*	u	-9%
NC(=O)CC1C(=O)N(c2ccccc2)C(=S)N1NC(=O)c1ccc(Br)cc1 (stereo not drawn)	55*	37%	29*	9%	x	99%
COc1ccc(Cl)c(OC)c1C(=O)NC(=O)Nc1c(F)cc(F)cc1F	10	u	-2	-13%	-24%	-3%
CCOc1cccc(C(=O)Nc2ccc3c(c2)OCCO3)c1	37	182%	36*	3%	252%	-6%
C#CCNC(=O)C1CCN(c2ccc(S(=O)(=O)N3CCOCC3)cc2Cl)CC1	-10	u	-3	0%	u	-5%
Cc1cc(C=C2C(=O)NC(=O)NC2=O)c(C)n1-c1cccnc1	-6	17%	-5	6%	1%	-11%
COc1cccc(-c2ccc(CN3C(C(C)C)C(=O)N(Cc4cn(CCC5OCCO5)nn4)CCS3(=O)=O)cc2)c1OC (stereo not drawn)	x	x	x	x	x	4%
CCCCc1nnc(NC(=O)COC)s1	28	20%	-1	28%	4%	5%
Cc1cccc(NC(=O)c2ccc(C(=O)Nc3cccc(C)c3)nc2)c1	64*	-14%	23	u	7%	5%
Cn1cc(S(=O)(=O)NCc2ccc3c(c2)OCO3)c(C(F)(F)F)n1	-4	37%	-1	2%	-17%	-9%
CC(=O)Nc1ccc(S(=O)(=O)NCCC(=O)NC(C)c2cccs2)cc1 (stereo not drawn)	x	x	x	12%	x	-5%
CCN(CC)c1ccc(C(=O)OCC(=O)N2CCCC2)cc1	59*	18%	29*	-14%	24%	-7%
CCOC(=O)C1=CCCN(S(=O)(=O)c2ccc(C)cc2)C1	x	x	x	x	x	18%
CC(C)Cc1nc2sc3c(NCc4ccco4)ncnc3c2c2c1COC(C)(C)C2	-6	u	18	u	u	-4%
CCOC(=O)CN(Cc1sccc1C)C(=O)Nc1cccc(OC)c1	48*	33%	12*	7%	46%	-14%
Nc1ccn([C@@H]2O[C@H](C(=O)NCc3ccc4c(c3)OCO4)[C@@H](O)[C@H]2O)c(=O)n1	x	x	x	x	x	-8%
COc1ccccc1CNC(=O)CN1C(=O)NC2(CCCC2)C1=O	x	-6%	x	-4%	9%	3%
CCN(CC)S(=O)(=O)c1cccc(NC(=O)COc2ccc(F)cc2Br)c1	17	u	7	11µM*	-14%	1%
CCOc1cc(C(c2c(C)[nH][nH]c2=O)c2c(C)[nH][nH]c2=O)cc(Br)c1OC	2	i	-3	25%	-15%[0.00184 µM]	-2%
c1ccc(Oc2ncnc3ccccc23)cc1	x	x	x	-2%	x	-2%
Cc1cc(SCC(=O)c2cccs2)nc2ccccc12	73*	-7%	42*	10µM*	27%	-4%
CCOC(=O)CC(=O)CSc1ccc2nnc(-c3cccc(F)c3)n2n1	-32	7%	-2	u	7.4µM*	8%
COc1cc(CO)c(Br)cc1OCC(=O)Nc1ccccc1C	29	u	32*	-8%	76%	-9%
